From PubChem BioAssay
Values joined by “and” are separate entries in the source; they are usually repeats but may differ in a detail not shown here. Identical values can stand only once. Inconclusive results are not listed. Active and inactive are the calls of the source.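 Rule for the calls, unless noted: active = normalized viability below 100% at a tested concentration; inactive = the rest.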

Tests used:
[1] = growth inhibition of DIPG glioma cells, dose response, cell-based, SU-DIPG-XVII, MIPE5.0, CellTiter-Glo, qHTS (AID 1347060; cut-off not given, nearly all actives have AC50 up to about 26 µM;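 for AC50: cells exposed to compound for 48 hours before viability readout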); conditions: SU-DIPG-XVII viability, CellTiter-Glo ATP luminescence
[2] = growth inhibition of DIPG glioma cells, dose response, cell-based, SU-DIPG-XIII, MIPE4.0, CellTiter-Glo, qHTS (AID 1347061; cut-off not given, nearly all actives have AC50 up to about 37 µM;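 note: cells exposed to compound for 48 hours before readout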); conditions: SU-DIPG-XIII viability, CellTiter-Glo ATP luminescence
[3] = growth inhibition of DIPG glioma cells, dose response, cell-based, JHH-DIPG-1, MIPE4.0, CellTiter-Glo, qHTS (AID 1347062; cut-off not given, nearly all actives have AC50 up to about 27 µM;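 for AC50: cells exposed to compound for two days before readout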); conditions: JHH-DIPG-1 viability, CellTiter-Glo ATP luminescence
[4] = growth inhibition of DIPG glioma cells, dose response, cell-based, SU-DIPG-IV, MIPE4.0, CellTiter-Glo, qHTS (AID 1347063; cut-off not given, nearly all actives have AC50 up to about 30 µM;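 note: compound exposure lasted 48 hours before the viability readout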); conditions: SU-DIPG-IV viability, CellTiter-Glo ATP luminescence
[5] = growth inhibition of DIPG glioma cells, dose response, cell-based, SU-DIPG-XIII, MIPE5.0, CellTiter-Glo, qHTS (AID 1347064; cut-off not given, nearly all actives have AC50 up to about 23 µM;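 for AC50: cells exposed to compound for 48 hours before the viability read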); conditions: SU-DIPG-XIII viability, CellTiter-Glo ATP luminescence
[6] = viability loss in pontine glioma line – cell-based, SU-DIPG-XXV, MIPE5.0, CellTiter-Glo, qHTS, dose response (AID 1347065; cut-off not given, nearly all actives have AC50 up to about 26 µM;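 note: cells exposed to compound for 48 hours before ATP readout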); conditions: CellTiter-Glo ATP luminescence
[7] = SU-DIPG-VI glioma cell viability, MIPE4.0 library, CellTiter-Glo luminescence, qHTS (AID 1347066; cut-off not given, nearly all actives have AC50 up to about 30 µM;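 note: cells exposed to compound for 48 hours before readout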); conditions: CellTiter-Glo ATP luminescence
[8] = JHH-DIPG-1 glioma cell viability, MIPE5.0 library, CellTiter-Glo luminescence, qHTS (AID 1347067; cut-off not given, nearly all actives have AC50 up to about 26 µM;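 note: cells exposed to compound for 48 hours before readout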); conditions: JHH-DIPG-1 glioma viability, CellTiter-Glo ATP luminescence
[9] = SU-DIPG-XXV glioma cell viability, MIPE5.0 library, qHTS (AID 1347068; cut-off not given, nearly all actives have IC50 up to about 30 µM;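 for IC50: cells exposed to compound for 48 hours before viability readout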)
[10] = sensitizers of A549 cells to miR-34 induction, primary screen, imaging, A549 dox-inducible miR-34, nuclei and caspase counts (AID 1347080;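 active = compounds whose cell count with miR-34 switched on is under 0.7 times the count with it off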); conditions: A549 miR-34 inducible, Hoechst nuclei count, 48 h
[11] = survival rescue of mitochondrial mutant cells in low glucose, primary screen, MELAS cybrids, Rieske KO mouse fibroblasts, CellTiter-Glo (AID 1508586;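 active = mean z-score across replicates of 1.96 or higher in either the MELAS or the Rieske mutant cell line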;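 note: z relative to plate mean and SD of compound and empty wells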)
[12] = modifiers of HSF1 nuclear foci, imaging, Selleck Cancer Library (AID 1347162; in the data active = plate-normalised HSF1 focus index below about 0.46); conditions: human cells, at 10 µM; SSMD: measured here: HSF1 foci SSMD mean; cell count: measured here: cell number; plate-normalised HSF1 focus index: stronger effect = lower value
[13] = ovarian cancer cell viability with rucaparib, profiling panel, oncology-focused library, rucaparib conditional (AID 1508598); conditions: patient-derived ovarian cancer cells, CellTiter-Glo viability, 144 h, stronger effect = lower value
[14] = stronger effect = lower value, cell number ratio, induced over uninduced
[15] = measured here: relative caspase fold change +Dox/-Dox
[16] = measured here: total cells with miR-34 induction, stronger effect = lower value
[17] = measured here: total cells without miR-34 induction
[18] = MELAS cybrid survival, CellTiter-Glo 48 h, stronger effect = higher value
[19] = Rieske KO mouse fibroblast survival, CellTiter-Glo 72 h

Cc1cccc(-c2[nH]ncc2-c2ccc3ncccc3n2)n1
9850 and 8880: cell count [10, 16]
10200 and 9960: cell count [10, 17]
0.111: z-score [11, 19]
inactive: outcome [1] | outcome [2] | outcome [3] | outcome [4] | outcome [5] | outcome [6] | outcome [7] | outcome [8] | outcome [9] | fold change [10, 14] 0.969 and 0.891 | z-score [11, 18] -0.572
0.983 and 0.417: fold change [10, 15]

COc1ccc(-c2cc3c(C)nc(N)nc3n(C3CCC(OCCO)CC3)c2=O)cn1 (configuration not stated)
active: AC50 [1] 0.661 µM | AC50 [2] 0.418 µM | AC50 [3] 0.59 µM | AC50 [4] 0.0132 µM | AC50 [5] 0.468 µM | AC50 [6] 0.235 µM | AC50 [7] 1.18 µM | AC50 [8] 0.934 µM | IC50 [9] 1.32 µM
948: cell count [10, 16]
inactive: fold change [10, 14] 0.719 | z-score [11, 18] 1.34
1320: cell count [10, 17]
0.958: fold change [10, 15]
-2.85: z-score [11, 19]

Cc1ccc(O)c(C(CCN(C(C)C)C(C)C)c2ccccc2)c1 (configuration not stated)
8600 and 7630 and 13400: cell count [10, 17]
1.69 and 0.719 and 5.48: fold change [10, 15]
inactive: outcome [1] | outcome [2] | outcome [3] | outcome [4] | outcome [5] | outcome [6] | outcome [7] | outcome [8] | outcome [9] | fold change [10, 14] 0.945 and 0.96 and 0.87 | z-score [11, 18] -0.247
8130 and 7320 and 11700: cell count [10, 16]
-0.0904: z-score [11, 19]

C=C1C(=O)O[C@@H]2[C@H]3O[C@]3(C)CC/C=C(\C)CC[C@@H]12
-0.174: z-score [11, 19]
active: AC50 [1] 9.34 µM | AC50 [2] 16.6 µM | AC50 [3] 14.8 µM | AC50 [4] 7.43 µM | AC50 [5] 4.68 µM | AC50 [6] 7.42 µM | AC50 [7] 3.72 µM | AC50 [8] 6.61 µM | IC50 [9] 16.6 µM | z-score [11, 18] 2.28
inactive: fold change [10, 14] 0.927 and 0.781
4920 and 316: cell count [10, 16]
5310 and 404: cell count [10, 17]
1.09 and 1.49: fold change [10, 15]

C=CC(=O)Nc1cccc(Oc2nc(Nc3ccc(N4CCN(C)CC4)cc3)ncc2Cl)c1
active: AC50 [1] 0.468 µM | AC50 [2] 13.2 µM | AC50 [3] 1.66 µM | AC50 [4] 2.09 µM | AC50 [5] 1.32 µM | AC50 [6] 0.372 µM | AC50 [7] 18.7 µM | AC50 [8] 1.18 µM | IC50 [9] 0.525 µM
inactive: fold change [10, 14] 0.981 | z-score [11, 18] 1.07
1610: cell count [10, 17]
1580: cell count [10, 16]
0.779: fold change [10, 15]
0.326: z-score [11, 19]

Cc1ccccc1C(C(=O)NC1CCCCC1)N(C(=O)Cn1ccnc1C)c1cccc(F)c1 (configuration not stated)
inactive: outcome [1] | outcome [2] | outcome [3] | outcome [4] | outcome [5] | outcome [6] | outcome [7] | outcome [8] | outcome [9] | fold change [10, 14] 0.844 | z-score [11, 18] 0.145
9500: cell count [10, 17]
8020: cell count [10, 16]
0.447: fold change [10, 15]
0.11: z-score [11, 19]

CCOC(=O)N1CCN(/[N+]([O-])=N/Oc2ccc([N+](=O)[O-])cc2[N+](=O)[O-])CC1
inactive: outcome [2] | fold change [10, 14] 1.15
active: AC50 [1] 16.6 µM | AC50 [3] 5.9 µM | AC50 [4] 4.18 µM | AC50 [5] 4.17 µM | AC50 [6] 3.32 µM | AC50 [7] 10.5 µM | AC50 [8] 4.17 µM | IC50 [9] 23.5 µM
1.4: fold change [10, 15]
1840: cell count [10, 17]
2110: cell count [10, 16]

NC(=NCCCCCCN=C(N)N=C(N)Nc1ccc(Cl)cc1)N=C(N)Nc1ccc(Cl)cc1
inactive: fold change [10, 14] 0.848 | z-score [11, 18] -0.252
1620: cell count [10, 17]
0.00983: z-score [11, 19]
active: AC50 [1] 9.34 µM | AC50 [2] 4.18 µM | AC50 [3] 14.8 µM | AC50 [4] 18.7 µM | AC50 [5] 8.33 µM | AC50 [6] 9.34 µM | AC50 [7] 13.2 µM | AC50 [8] 11.8 µM | IC50 [9] 14.8 µM
1370: cell count [10, 16]
0.439: fold change [10, 15]

NC(=O)Nc1cc(-c2cccc(F)c2)sc1C(=O)N[C@H]1CCCNC1
7360: cell count [12]
-1.43: SSMD [12]
active: AC50 [1] 1.48 µM | AC50 [2] 20.9 µM | AC50 [3] 0.526 µM | AC50 [4] 5.9 µM | AC50 [5] 2.09 µM | AC50 [6] 1.18 µM | AC50 [7] 18.7 µM | AC50 [8] 3.32 µM | IC50 [9] 2.95 µM | viability ([13]; at 0.000305 µM, OCI-C5x cells, without rucaparib) 94.3% | viability ([13]; at 0.000305 µM, OCI-P5x cells, with rucaparib 20 µM, 100% = cells with rucaparib alone) 76% | viability ([13]; at 0.000305 µM, OCI-P5x cells, without rucaparib) 79.5% | viability ([13]; at 0.00122 µM, OCI-C5x cells, without rucaparib) 97.4% | viability ([13]; at 0.00122 µM, OCI-P5x cells, with rucaparib 20 µM, 100% = cells with rucaparib alone) 73.7% | viability ([13]; at 0.00122 µM, OCI-P5x cells, without rucaparib) 86.4% | viability ([13]; at 0.00488 µM, OCI-C5x cells, without rucaparib) 97.4% | viability ([13]; at 0.00488 µM, OCI-P5x cells, with rucaparib 20 µM, 100% = cells with rucaparib alone) 56.6% | viability ([13]; at 0.00488 µM, OCI-P5x cells, without rucaparib) 87.5% | viability ([13]; at 0.0195 µM, OCI-C5x cells, without rucaparib) 81.6% | viability ([13]; at 0.0195 µM, OCI-P5x cells, with rucaparib 20 µM, 100% = cells with rucaparib alone) 55.1% | viability ([13]; at 0.0195 µM, OCI-P5x cells, without rucaparib) 90.2% | viability ([13]; at 0.0781 µM, OCI-C5x cells, with rucaparib 10 µM, 100% = cells with rucaparib alone) 81.1% | viability ([13]; at 0.0781 µM, OCI-C5x cells, without rucaparib) 53.1% | viability ([13]; at 0.0781 µM, OCI-P5x cells, with rucaparib 20 µM, 100% = cells with rucaparib alone) 44.5% | viability ([13]; at 0.0781 µM, OCI-P5x cells, without rucaparib) 73.5% | viability ([13]; at 0.313 µM, OCI-C5x cells, with rucaparib 10 µM, 100% = cells with rucaparib alone) 48% | viability ([13]; at 0.313 µM, OCI-C5x cells, without rucaparib) 30.6% | viability ([13]; at 0.313 µM, OCI-P5x cells, with rucaparib 20 µM, 100% = cells with rucaparib alone) 26% | viability ([13]; at 0.313 µM, OCI-P5x cells, without rucaparib) 21.6% | viability ([13]; at 1.25 µM, OCI-C5x cells, with rucaparib 10 µM, 100% = cells with rucaparib alone) 33.5% | viability ([13]; at 1.25 µM, OCI-C5x cells, without rucaparib) 20% | viability ([13]; at 1.25 µM, OCI-P5x cells, with rucaparib 20 µM, 100% = cells with rucaparib alone) 13.7% | viability ([13]; at 1.25 µM, OCI-P5x cells, without rucaparib) 9.05% | viability ([13]; at 5 µM, OCI-C5x cells, with rucaparib 10 µM, 100% = cells with rucaparib alone) 13% | viability ([13]; at 5 µM, OCI-C5x cells, without rucaparib) 8.94% | viability ([13]; at 5 µM, OCI-P5x cells, with rucaparib 20 µM, 100% = cells with rucaparib alone) 6.86% | viability ([13]; at 5 µM, OCI-P5x cells, without rucaparib) 3.71%
inactive: plate-normalised HSF1 focus index [12] 0.95 | viability ([13]; at 0.000305 µM, OCI-C5x cells, with rucaparib 10 µM, 100% = cells with rucaparib alone) 130% | viability ([13]; at 0.00122 µM, OCI-C5x cells, with rucaparib 10 µM, 100% = cells with rucaparib alone) 134% | viability ([13]; at 0.00488 µM, OCI-C5x cells, with rucaparib 10 µM, 100% = cells with rucaparib alone) 117% | viability ([13]; at 0.0195 µM, OCI-C5x cells, with rucaparib 10 µM, 100% = cells with rucaparib alone) 108%

CC(C)(OCc1nn(Cc2ccccc2)c2ccccc12)C(=O)O
9960: cell count [10, 17]
0.724: fold change [10, 15]
inactive: outcome [1] | outcome [2] | outcome [3] | outcome [4] | outcome [5] | outcome [6] | outcome [7] | outcome [8] | outcome [9] | fold change [10, 14] 0.935 | z-score [11, 18] -0.401
9310: cell count [10, 16]
-0.561: z-score [11, 19]
